Assay outcomes (PubChem)
Only some compounds are listed: those with a hit (about 27% of all), similar ones and a draw of the others.
sEH inhibitor: blocks human soluble epoxide hydrolase activity. inhibition, % at 2 µM. 0.34% of 91,000 active. recombinant human sEH enzymatic activity assay; in the data active = inhibition above about 80%
CYP2C9 inh: human CYP2C9 inhibition | AID 777 | inhibition, % at 5 µM | CYP2C9 Supersomes, luciferin-H conversion, luminescence | 20% of 96,000 active | P11712;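 active = blocking of liver enzyme CYP2C9 beyond about 50% at 5 µM, limit read from the data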
Target sequence (P11712 whole entry, looked up): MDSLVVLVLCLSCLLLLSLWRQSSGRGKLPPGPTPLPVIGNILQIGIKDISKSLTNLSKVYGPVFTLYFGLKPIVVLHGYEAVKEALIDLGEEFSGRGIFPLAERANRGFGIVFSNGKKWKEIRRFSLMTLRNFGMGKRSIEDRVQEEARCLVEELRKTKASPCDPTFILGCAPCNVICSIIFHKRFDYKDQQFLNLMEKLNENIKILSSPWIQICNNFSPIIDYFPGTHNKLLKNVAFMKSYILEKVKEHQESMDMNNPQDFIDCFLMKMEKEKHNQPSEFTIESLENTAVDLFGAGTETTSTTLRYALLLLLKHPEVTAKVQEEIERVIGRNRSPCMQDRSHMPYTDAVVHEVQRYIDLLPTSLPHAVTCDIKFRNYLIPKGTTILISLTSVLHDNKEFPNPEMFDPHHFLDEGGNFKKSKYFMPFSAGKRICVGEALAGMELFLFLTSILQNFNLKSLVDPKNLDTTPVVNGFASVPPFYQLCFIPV
CYP2C9 activ: increases human cytochrome P450 2C9 activity. P11712. recombinant CYP2C9, luciferin-H conversion, luminescence; stronger effect = higher value; factor 1 = untreated enzyme, 0 = blocked. activation factor at 5 µM. 1.4% of 96,000 active. AID 1024;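 active = activation factor of 2 or more for CYP2C9 at a 5 µM dose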;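 note: 0 = sulfaphenazole-blocked wells and 1 = vehicle-only wells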
CYP2C19 inh: human CYP2C19 inhibition. inhibition, % at 5 µM. CYP2C19 Supersomes, luciferin-H EGE luminescence, 30 min. P33261. 21% of 96,000 active;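 active = CYP2C19 inhibition above a set limit at 5 µM in the primary screen, cut at about 50% in these data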;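 note: plate controls were negative control wells for no effect and 2.5 mM tranylcypromine positive control for full effect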
sEH activator: increases human soluble epoxide hydrolase activity. activation, % at 2 µM. 0.04% of 91,000 active. P34913. purified human sEH enzymatic activity, activator screen; in the data active = activation above about 37%
CYP2C19 act: activators of human cytochrome P450 2C19; recombinant CYP2C19, luciferin-H EGE luminescence; stronger effect = higher value; 0 = fully inhibited enzyme, 1 = untreated enzyme; activation factor at 5 µM; 96,000 tested, under 10 active; P33261;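 active = activation factor of at least 2 at 5 µM in the primary screen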;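 note: 0 = wells with 2.5 mM tranylcypromine and 1 = vehicle-only wells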
* marks the source's active call; other numbers are inactive results; nt = no result shown.

SMILES	sEH inhibitor	CYP2C9 inh	CYP2C9 activ	CYP2C19 inh	sEH activator	CYP2C19 act
O=C(NC1CCCC1)C1CCCN1S(=O)(=O)c1cccc2cccnc12 (centres undefined)	7.2	4.1	1	59.3*	-8.3	0.4
CC1(C)CC(=O)C(C(=O)CCCCC(=O)C2C(=O)CC(C)(C)CC2=O)C(=O)C1	nt	-19.4	1.2	-11.5	nt	1.1
c1ccc(NCCCNc2ccccc2)cc1	5.2	86.0*	0.1	98.2*	-0.3	0
C=C(C)CN(CC)C(=O)CSc1nc2ncc(Cl)cc2[nH]1	-11.9	38.9	0.6	91.6*	13.2	0.1
O=C(CN1CCOCC1)N(c1ccccc1)c1ccc2ccccc2c1	-6.2	44.8	0.6	76.5*	5.1	0.2
CCCc1nnc(NC(=O)Cn2c(=O)sc3ccccc32)s1	15.2	74.8*	0.3	64.0*	-15.1	0.4
CNC(=O)c1ccc(N(Cc2ccccc2C)S(C)(=O)=O)cc1	-7.3	43.2	0.6	57.0*	5.5	0.4
N#Cc1c(SCc2ccccc2)sc(C(=O)c2ccccc2)c1N	5.0	24.2	0.8	7.0	-6.9	0.9
Clc1ccc(-c2nnc3cccc(Cl)n23)c(Cl)c1	-9.5	3.8	1	38.9	9.2	0.6
CC(C)C(NC(=O)C1CCC(C(C)(C)C)CC1)C(=O)NCc1cccnc1 (centres undefined)	-0.6	51.1*	0.5	52.0*	0.0	0.5
COc1ccc(N=C2NC(=O)S/C2=C\c2ccc(N(C)C)cc2)cc1	-3.2	94.5*	0.1	15.3	3.0	0.8
CC(C)CC(=O)NC(=S)Nc1ccccc1C(=O)Nc1ccccc1	4.0	27.3	0.7	33.0	-5.6	0.7
Cc1cccc(N2CCN(C(=O)CCc3nc4ccccc4[nH]3)CC2C)c1 (centres undefined)	-3.8	56.4*	0.4	75.2*	2.2	0.2
O=C(NC(CO)c1ccccc1)c1ccco1 (centres undefined)	-7.8	17.5	0.8	3.1	8.0	1
CCCCCC(=O)Nc1nc(C)c(-c2csc(Nc3cc(Cl)ccc3OC)n2)s1	19.1	33.6	0.7	5.6	-18.5	0.9
O=C1NC(c2ccco2)Nc2sc3c(c21)CCN(Cc1ccccc1)C3 (centres undefined)	nt	68.6*	0.3	17.9	nt	0.8
COC(=O)C1CCCN1C(=O)C1CCCN1C(=O)CNC(=O)OCc1ccccc1 (centres undefined)	-4.0	3.2	1	-5.8	6.0	1.1
COc1ccccc1N1CCN(S(=O)(=O)c2ccc3c4c(cccc24)C(=O)N3)CC1	nt	16.1	0.8	31.1	nt	0.7
COc1ccccc1-n1c(=O)oc2ccc(Cl)cc2c1=O	8.9	19.8	0.8	27.3	-8.8	0.7
CC(=O)N1CCN(c2nc(CC(C)C)c3c(c2C#N)CCC3)CC1	nt	73.4*	0.3	73.1*	nt	0.3
CN(C)S(=O)(=O)c1cccc(NC(=O)COC(=O)CCc2nc3ccccc3s2)c1	-1.2	-88.7	1.9	-0.2	4.5	1
COC(=O)c1cc(OC)c(OC)cc1NC(=O)CSc1nnnn1Cc1ccccc1	-4.0	81.8*	0.2	74.8*	5.3	0.3
CC1Cc2ccccc2N1C(=O)CN(C)S(=O)(=O)c1cccc2cccnc12 (centres undefined)	-6.1	-88.5	1.9	27.4	5.1	0.7
CCS(=O)(=O)n1nc(-c2ccc(Cl)cc2)nc1N	nt	8.4	0.9	53.3*	nt	0.5
CCC(C)(C)NC(=O)CN(C(=O)CNS(=O)(=O)c1ccccc1)c1ccccc1	0.0	-2.3	1	9.5	0.2	0.9
SMILES	sEH inhibitor	CYP2C9 inh	CYP2C9 activ	CYP2C19 inh	sEH activator	CYP2C19 act
Clc1ccc2c(c1)C1OCCC1C(c1ccco1)N2 (centres undefined)	-10.0	35.8	0.6	47.7	8.8	0.5
Clc1cccc(CSc2nnc([C@@H]3CCCN3)o2)c1	nt	-73.2	1.7	94.1*	nt	0.1
COc1ccc2c(C(=O)CN3CCN(c4ccccc4)CC3)c[nH]c2c1	8.1	11.0	0.9	-8.0	-10.5	1.1
CCN(CC)C(=O)N1CCN(S(=O)(=O)c2ccc(C)cc2)CC1	-0.8	-37.8	1.4	30.1	-1.1	0.7
CCOC(=O)c1[nH]c2ccc(OC)cc2c1NC(=O)OC	-13.2	-6.8	1.1	-0.4	12.7	1
O=C(c1ccccc1)c1ccc(OCCCN2CCCCC2)cc1	-5.0	-5.7	1.1	-18.4	5.1	1.2
Cc1ccc(-c2nnc(SCC(=O)NCC3CCCO3)n2C)cc1 (centres undefined)	-0.8	2.2	1	-6.0	3.5	1.1
CCC(c1nnnn1Cc1ccc2c(c1)OCO2)N1CCN(c2ccc(OC)cc2)CC1 (centres undefined)	-17.0	83.0*	0.2	72.9*	15.5	0.3
Cc1oc(-c2ccccc2)cc1C(=O)Nc1cccc2ccccc12	-0.1	-88.3	1.9	11.1	3.0	0.9
CCOc1ccc(-c2nc(CSCC(=O)NCCN3CCOCC3)c(C)o2)cc1	nt	24.7	0.8	31.5	nt	0.7
Cc1cc(C)c2c(N)c(S(=O)(=O)c3ccccc3)sc2n1	-32.6	-196.2	3*	55.6*	32.8	0.4
Cc1cc(NC(=O)CSc2c3c(nc4ccccc24)CCC3)no1	-5.3	55.7*	0.4	54.8*	6.0	0.5
CCN(CC)C(=O)C1CCN(S(=O)(=O)c2ccc3oc4ccccc4c3c2)CC1	1.2	-75.0	1.8	16.7	-1.7	0.8
Clc1ccccc1COc1ccccc1-c1nnco1	-0.9	50.3*	0.5	26.6	0.8	0.7
CC1=Nc2ccccc2/C1=C\c1nc(-c2ccccc2)oc1O	3.8	95.0*	0.1	42.2	-3.0	0.6
CCOc1cc(S(=O)(=O)N(CC)CC)c(OCC)cc1-n1cnnn1	-2.8	30.4	0.7	11.2	1.6	0.9
COc1ccc(N(CC(=O)NCCSC2CCCCC2)S(C)(=O)=O)c(OC)c1	10.3	-91.0	1.9	21.7	-8.3	0.8
Cn1c(=O)[nH]c(=O)c2c1nc(NCCCO)n2Cc1ccc(F)cc1	7.2	8.0	0.9	9.8	-6.2	0.9
CC(=O)N(C)c1ccc(NC(=O)/C=C/c2ccccc2Cl)cc1	69.3	30.0	0.7	40.0	-69.6	0.6
COc1ccc(C(=O)N2c3cc4c(cc3C(C)=CC2(C)C)OCO4)cc1	3.7	95.4*	0	91.5*	-1.4	0.1
Clc1ccccc1OCCn1ccnc1	9.0	74.2*	0.3	65.8*	-3.9	0.3
N#Cc1c(-c2ccc(Cl)cc2)ccn2nc(C3CCCCC3)nc12	-9.9	85.1*	0.1	26.4	9.8	0.7
C=C(C)CSc1nnc(-c2ccccc2)n1N	-10.7	-4.9	1	5.3	9.9	0.9
CCOC(=O)c1c(NC(=O)OC)sc(C(=O)N(CC)CC)c1C	-5.0	66.6*	0.3	56.3*	7.6	0.4
COCCn1nnnc1C(CC(C)C)N1CCN(c2cccc(OC)c2)CC1 (centres undefined)	nt	75.2*	0.2	81.4*	nt	0.2
CCCC1C2C(=O)N(c3ccccc3OC)C(=O)C2ON1c1ccccc1 (centres undefined)	-12.5	69.8*	0.3	94.8*	12.3	0.1
